Laboratory results taken from ChEMBL document CHEMBL2218924, “A broad activity screen in support of a chemogenomic map for kinase signalling research and drug discovery” (Biochem J, 2013).

These compounds were tested against Protein kinase C beta type (Homo sapiens) (UniProt P05771). Details: at 1 µM.
Protein kinase C beta type (Homo sapiens), sequence (P05771 2-671 limits assumed): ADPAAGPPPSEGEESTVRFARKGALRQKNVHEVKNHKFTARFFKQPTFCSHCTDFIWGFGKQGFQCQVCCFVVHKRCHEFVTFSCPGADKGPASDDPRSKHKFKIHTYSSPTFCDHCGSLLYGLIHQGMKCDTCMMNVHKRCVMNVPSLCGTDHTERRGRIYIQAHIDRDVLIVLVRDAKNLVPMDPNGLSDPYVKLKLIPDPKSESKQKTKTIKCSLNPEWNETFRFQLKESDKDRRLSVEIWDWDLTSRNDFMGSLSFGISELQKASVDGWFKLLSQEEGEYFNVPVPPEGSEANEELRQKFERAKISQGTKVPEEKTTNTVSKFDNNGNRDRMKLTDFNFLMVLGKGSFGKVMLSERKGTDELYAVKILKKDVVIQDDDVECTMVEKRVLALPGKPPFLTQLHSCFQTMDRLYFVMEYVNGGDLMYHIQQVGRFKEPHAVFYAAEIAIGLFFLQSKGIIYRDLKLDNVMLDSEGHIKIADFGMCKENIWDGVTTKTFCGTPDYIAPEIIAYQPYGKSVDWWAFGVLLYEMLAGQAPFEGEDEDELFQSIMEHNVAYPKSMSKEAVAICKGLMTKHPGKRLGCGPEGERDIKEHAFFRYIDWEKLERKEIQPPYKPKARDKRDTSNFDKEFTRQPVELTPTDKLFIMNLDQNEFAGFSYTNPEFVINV
Compound `CC(C)c1nn(-c2c(Cl)cccc2Cl)c2nc(Cc3ccc(OCCO)cc3)[nH]c(=O)c12` has a residual activity of 104%. `O=c1cc(N2CCNCC2)oc2c(-c3ccccc3)cccc12` was tested, and the residual activity was 97%. `O=c1cc(N2CCOCC2)oc2c1ccc1ccccc12` was tested, and the residual activity was 95%. Compound `COc1cc2nccc(Oc3ccc(NC(=O)Nc4cc(C)on4)c(Cl)c3)c2cc1OC` has a residual activity of 109%. `NC(=O)c1cccc(-c2cc(Nc3ccc(OC(F)(F)F)cc3)ncn2)c1` gave a residual activity of 92%. `O=C1NC(=O)C(c2cn(CCCn3ccnc3)c3ccccc23)=C1Nc1ccccc1` gave a residual activity of 27%.

The compounds below were run against Protein kinase C beta type (Homo sapiens) (UniProt P05771). Details: at 10 µM.
With `O=S(=O)(NCCNC/C=C/c1ccc(Br)cc1)c1cccc2cnccc12` the residual activity was 55%. Work on `O=C1Cc2c([nH]c3ccc(Br)cc23)-c2ccccc2N1` yielded a residual activity of 88%. In the case of `CC(C)c1nn(-c2c(Cl)cccc2Cl)c2nc(Cc3ccc(OCCO)cc3)[nH]c(=O)c12`, the residual activity is reported as 95%. In the case of `O=c1cc(N2CCNCC2)oc2c(-c3ccccc3)cccc12`, the residual activity is reported as 95%. `O=c1cc(N2CCOCC2)oc2c1ccc1ccccc12` showed a residual activity of 92%. `COc1cc2nccc(Oc3ccc(NC(=O)Nc4cc(C)on4)c(Cl)c3)c2cc1OC` was tested, and the residual activity was 104%. `CCN1/C(=C/C(C)=O)Sc2ccc(OC)cc21` showed a residual activity of 82%. With `Nc1nc(Nc2ccc(S(N)(=O)=O)cc2)nn1C(=O)c1c(F)cccc1F` the residual activity was 54%. `O=S(=O)(c1cccc2cnccc12)N1CCCNCC1` was tested, and the residual activity was 67%. With `NC(=O)c1cccc(-c2cc(Nc3ccc(OC(F)(F)F)cc3)ncn2)c1` the residual activity was 96%. With `O=C1NC(=O)C(c2cn(CCCn3ccnc3)c3ccccc23)=C1Nc1ccccc1` the residual activity was 6%.
